# Data reported in PubChem BioAssay (NCATS).
# Records with an inconclusive call do not appear. A call without a number means that no potency is given here. Values without a mark were called inactive. Calls of active or inactive are those of the source. Calls follow the shape of the dose curve; as a rule, active = well fitted curve in the direction sought with a large enough effect; inconclusive = small, poorly fitted or top-dose-only effect, or another doubt; inactive = no such curve, though single readings can be large; an effect the other way counts as inactive or inconclusive.
# Assays:
# [1] = Quantitative highthroughput screen to assess conditional lethalithy of NOMO1 cells grown in RPMI1640 with untreated serum (RPMI+s) (AID 1963876); also: nearly all actives have a fitted effect of over 35% in size
# How it was run: (§1)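 Each medium arm—HPLM with 10% dialyzed FBS, or RPMI1640 with 5 mM glucose and 10% untreated or dialyzed FBS—was screened against an 11-point, 3-fold compound titration for 48 h at 37 °C, with CellTiter-Glo luminescence as endpoint.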
# [2] = Quantitative highthroughput screen to assess conditional lethalithy of P12 Ichikawa cells grown in Human Plasma-Like Medium with dialyzed fetal bovine serum (HPLM+ds) (AID 1963879); settings: Potency: viability; also: nearly all actives have a fitted effect of over 35% in size; as to viability: series mostly up to about 46 µM
# How it was run: as §1
# [3] = Quantitative highthroughput screen to assess conditional lethalithy of P12 Ichikawa cells grown in RPMI1640 with dialyzed fetal bovine serum (RPMI+ds) (AID 1963880); settings: Potency: P12-Ichikawa viability; also: nearly all actives have a fitted effect of over 35% in size
# How it was run: as §1
# [4] = Quantitative highthroughput screen to assess conditional lethalithy of P12 Ichikawa cells grown in RPMI1640 with untreated serum (RPMI+s) (AID 1963881); settings: Potency: viability; also: nearly all actives have a fitted effect of over 35% in size; as to viability: series mostly up to about 46 µM
# How it was run: as §1
# [5] = Quantitative highthroughput screen to assess conditional lethalithy of SEM cells grown in Human Plasma-Like Medium with dialyzed fetal bovine serum (HPLM+ds) (AID 1963882); also: nearly all actives have a fitted effect of over 35% in size; as to viability: series mostly up to about 46 µM
# How it was run: as §1
# [6] = Quantitative highthroughput screen to assess conditional lethalithy of SEM cells grown in RPMI1640 with unreated serum (RPMI+s) (AID 1963883); also: nearly all actives have a fitted effect of over 35% in size
# How it was run: as §1
# [7] = Quantitative highthroughput screen to assess conditional lethalithy of SEM cells grown in RPMI1640 with dialyzed fetal bovine serum (RPMI+ds) (AID 1963884); also: nearly all actives have a fitted effect of over 35% in size; as to viability: series mostly up to about 46 µM
# How it was run: as §1
# [8] = Quantitative highthroughput screen to assess conditional lethalithy of NOMO1 cells grown in Human Plasma-Like Medium with dialyzed fetal bovine serum (HPLM+ds) (AID 1963878); also: nearly all actives have a fitted effect of over 35% in size
# How it was run: as §1
# [9] = Cellular viability qHTS for adrenocortical cancer (ACC) cell line SW-13 (AID 1963989); settings: SW-13 ACC cells viability, CellTiter-Glo, 48 h; activity (max response): active compounds read low; also: nearly all actives have a fitted effect of over 65% in size;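 as to activity (max response): cells grown in serum-free medium with ITS supplement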
# How it was run: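 Compound titrations (up to 46 uM final, in DMSO) were applied to SW-13 cells for 48 h at 37C/5% CO2. Reading used CellTiter-Glo after 20 min at room temperature; fitted curves yielded IC50 and efficacy.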
# [10] = Cellular viability qHTS for adrenocortical cancer (ACC) cell line NCI-H295R (AID 1963990); also: nearly all actives have a fitted effect of over 60% in size
# How it was run: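 Readout: CellTiter-Glo luminescence, 20 min RT. Exposure: 48 h, 37C/5% CO2. Cells: NCI-H295R, ITS-DMEM serum-free. Range: up to 46 uM. Analysis: 4PL fit, IC50 plus efficacy.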
# Potency is read from the fitted curve at half-maximal effect.
smiles,measurement,setting,value
OCCN1C[C@H](O)[C@@H](O)[C@H](O)[C@@H]1CO,Potency,[1],0.105 µM (active)
same,Potency,[2],2.64 µM (active)
same,Potency,[3],2.96 µM (active)
same,Potency,[4],2.64 µM (active)
same,Potency,[5],inactive
same,Potency,[6],inactive
same,Potency,[7],inactive
O=C(N[C@H](CO)[C@H](O)c1ccc([N+](=O)[O-])cc1)C(Cl)Cl,Potency,[1],inactive
same,Potency,[8],inactive
same,Potency,[4],20.9 µM (active)
same,Potency,[6],inactive
same,Potency,[7],inactive
same,activity (max response),[9],-5.45%
same,Potency,[10],inactive
O=C(NC1CCOCC1)c1ccc(-c2cc(-c3cn[nH]c3-c3ccccn3)ccn2)cc1,Potency,[1],inactive
same,Potency,[8],inactive
same,Potency,[3],inactive
same,Potency,[4],inactive
same,Potency,[5],inactive
same,Potency,[6],inactive
same,activity (max response),[9],6.28%
same,Potency,[10],inactive
CC(C=CC(=O)NO)=C[C@@H](C)C(=O)c1ccc(N(C)C)cc1,Potency,[1],2.09 µM (active)
same,Potency,[2],1.48 µM (active)
same,Potency,[3],1.18 µM (active)
same,Potency,[4],1.18 µM (active)
same,Potency,[5],0.59 µM (active)
same,Potency,[6],0.662 µM (active)
same,Potency,[7],0.59 µM (active)
O=C1CCc2cc(OCCCCc3nnnn3C3CCCCC3)ccc2N1,Potency,[1],inactive
same,Potency,[8],inactive
same,Potency,[2],inactive
same,Potency,[3],inactive
same,Potency,[5],inactive
same,Potency,[6],inactive
same,Potency,[7],inactive
same,Potency,[10],inactive
CN(C)N=Nc1nc[nH]c1C(N)=O,Potency,[1],inactive
same,Potency,[8],inactive
same,Potency,[2],2.64 µM (active)
same,Potency,[4],2.09 µM (active)
same,Potency,[5],inactive
same,Potency,[7],0.833 µM (active)
CO[C@H]1C(=O)[C@]2(C)[C@@H](OC)C[C@H]3OC[C@@]3(OC(C)=O)[C@H]2[C@H](OC(=O)c2ccccc2)[C@]2(O)C[C@H](OC(=O)[C@H](O)[C@@H](NC(=O)OC(C)(C)C)c3ccccc3)C(C)=C1C2(C)C,Potency,[1],0.0132 µM (active)
same,Potency,[8],0.0021 µM (active)
same,Potency,[4],0.0148 µM (active)
same,Potency,[6],0.0042 µM (active)
same,Potency,[10],0.0079 µM (active)
CCCCCCCN(CC)CCCC(O)c1ccc(NS(C)(=O)=O)cc1 (stereo unspecified),Potency,[1],inactive
same,Potency,[8],inactive
same,Potency,[2],13.2 µM (active)
same,Potency,[3],18.7 µM (active)
same,activity (max response),[9],-11.3%
same,Potency,[10],inactive
c1ccc(CNc2nc(N3CCOc4ccccc43)nc3c2CCCC3)cc1,Potency,[1],inactive
same,Potency,[8],inactive
same,Potency,[2],inactive
same,Potency,[5],inactive
same,Potency,[7],inactive
Clc1ccc(COC(Cn2ccnc2)c2ccc(Cl)cc2Cl)cc1 (stereo unspecified),Potency,[1],inactive
same,Potency,[8],inactive
same,Potency,[2],inactive
same,Potency,[3],5.9 µM (active)
same,Potency,[5],inactive
same,Potency,[7],inactive
C[C@]12CCC3=C4CCC(=O)C=C4CC[C@@H]3[C@H]1CC[C@@]2(O)CC#N,Potency,[1],inactive
same,Potency,[8],inactive
same,Potency,[2],inactive
same,Potency,[3],inactive
same,Potency,[5],inactive
same,Potency,[6],inactive
same,Potency,[7],inactive
OC[C@H]1O[C@@H](Oc2ccc(O)cc2)[C@H](O)[C@@H](O)[C@H]1O,Potency,[1],inactive
same,Potency,[8],inactive
same,Potency,[2],inactive
same,Potency,[3],inactive
same,Potency,[5],inactive
same,Potency,[7],inactive
CC(N[C@H]1CCCC[C@H]1NC(=O)c1ccc(Cl)cc1)c1cccc2ccccc12 (stereo partly specified),Potency,[1],8.33 µM (active)
same,Potency,[8],5.26 µM (active)
same,Potency,[5],inactive
same,Potency,[6],inactive
same,Potency,[7],inactive
same,Potency,[9],25.1 µM (active)
same,Potency,[10],7.08 µM (active)
CC(C)(C)[C@H](NC(=O)c1ccc(N)c(Cl)c1)C(=O)N1CCC[C@@H]1C(=O)N[C@H](C#N)CC(=O)O,Potency,[1],0.105 µM (active)
same,Potency,[2],0.372 µM (active)
same,Potency,[3],1.05 µM (active)
same,Potency,[4],0.418 µM (active)
same,viability,[5],112% [at 3.51 µM]
same,viability,[6],92.8% [at 3.51 µM]
same,viability,[7],105% [at 3.51 µM]
C=CCNc1c(O)cc2c(O)c1C[C@@H](C)C[C@H](OC)[C@@H](O)[C@@H](C)C=C(C)[C@H](OC(N)=O)[C@@H](OC)C=CC=C(C)C(=O)N2,Potency,[1],10.5 µM (active)
same,Potency,[8],13.2 µM (active)
same,Potency,[5],1.66 µM (active)
same,Potency,[6],0.833 µM (active)
same,Potency,[7],0.833 µM (active)
CCc1cc(C(C)=NOCc2ccc(C3CCCCC3)c(C(F)(F)F)c2)ccc1CN1CC(C(=O)O)C1,Potency,[1],8.33 µM (active)
same,Potency,[2],8.33 µM (active)
same,Potency,[3],7.43 µM (active)
same,Potency,[4],9.35 µM (active)
same,Potency,[5],7.43 µM (active)
same,Potency,[6],13.2 µM (active)
COc1cccc(-c2ccc(NC(=O)C3=C(C(=O)O)CCC3)c(F)c2)c1,Potency,[1],inactive
same,Potency,[8],inactive
same,Potency,[2],16.6 µM (active)
same,Potency,[5],inactive
C[C@H]1C[C@H]2[C@@H]3CCC4=CC(=O)C=C[C@]4(C)[C@@H]3C(=O)C[C@]2(C)[C@@]1(O)C(=O)CO,Potency,[1],inactive
same,Potency,[8],inactive
same,Potency,[2],inactive
same,Potency,[4],inactive
same,Potency,[6],20.9 µM (active)
same,Potency,[7],23.5 µM (active)
Cn1c2cc(S(C)=O)sc2c2cnn(Cc3cccc(N)c3)c(=O)c21 (stereo unspecified),Potency,[1],inactive
same,Potency,[8],inactive
same,Potency,[10],inactive
Cc1[nH]c(C=C2C(=O)Nc3ccccc32)c(C)c1CCC(=O)O,Potency,[1],14.8 µM (active)
same,Potency,[2],9.35 µM (active)
same,Potency,[3],18.7 µM (active)
COc1ccc(-c2ccc3c(N4CCOC[C@H]4C)nc(N4CCOC[C@H]4C)nc3n2)cc1CO,Potency,[1],18.7 µM (active)
same,Potency,[2],18.7 µM (active)
